# Results as given in PubChem BioAssay (NCATS).
# Inconclusive results are not listed. Activity calls are given as the source filed them. The call rests on the fitted dose curve; in most records, active means well fitted cell-killing curve with a large enough effect; inconclusive means small, poorly fitted or top-dose-only effect, or effect the other way; inactive means flat fitted curve, though single readings scatter. *1 amine or outer side, *2 acyl side, *3 side chain or, on linkers, in order; H or OH if unused. Where a SMILES comes first, the peptide text is derived from it. Bridges are numbered along the chain shown (N, C = ends). [ ]: non-standard residue; d: D form. The star is where a group is joined. pTerphenylCO(4''-OnC5H11) = CCCCCOc1ccc(-c2ccc(-c3ccc(C(=O)*)cc3)cc2)cc1; Orn(4R-OH,5R-OH) = O=C([C@H](C[C@@H](O)[C@@H](O)N[*:3])N[*:1])[*:2]; hTyr(3S-OH,4S-OH) = N[C@H](C(=O)O)[C@H](O)[C@@H](O)c1ccc(O)cc1; Pro(3S-OH,4S-Me) = C[C@H]1CN[C@H](C(=O)O)[C@H]1O; Hyp = O=C(O)[C@@H]1C[C@@H](O)CN1
# Tested on: Hek293T
# Test: Primary qHTS to identify gynecologic anti-cancer compounds using libraries of approved drugs and bioactive compounds (AID 1345084); further: nearly all actives have a fitted effect of over 55% in size
# Conditions: Gynecologic cancer cell panel viability, ATPlite luminescence, 48 h, control line for the selectivity index; series mostly up to 57.5 µM; activity change, negative = cytotoxicity: at the top concentration
# Outline: (§1)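 Cells, 1,000 per well, were allowed to settle for 16 h at 37 C before compound addition. Five concentrations were tested for 48 h, and viability was read by ATPlite luminescence after 15 min at room temperature.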
# On the % scale 0 is the no-effect control and ±100 the full control effect.
row,Compound,"activity change, negative = cytotoxicity"
1,CN(C)C(=O)Nc1cc(-c2ccccc2)ccc1N(C)C,-9.65% (inactive)
2,C/C(=C\CO[C@@H]1O[C@H](CO[C@H]2OC[C@](O)(CO)[C@H]2O)[C@@H](O)[C@H](O)[C@H]1O)C(C)(C)O,-4.12% [at 25.3 µM] (inactive)
3,CC[C@@H](Nc1c(Nc2cccc(C(=O)N(C)C)c2O)c(=O)c1=O)c1cc(C(C)C)co1,9.52% (inactive)

# Tested on: JEG-3
# Test: as above
# Conditions: Gynecologic cancer cell panel viability, ATPlite luminescence, 48 h; series mostly up to 57.5 µM; activity change, negative = cytotoxicity: at the top concentration
# Outline: as §1
row,Compound,"activity change, negative = cytotoxicity"
1,CC(OC1OCCN(Cc2n[nH]c(=O)[nH]2)C1c1ccc(F)cc1)c1cc(C(F)(F)F)cc(C(F)(F)F)c1 (configuration not stated),1.62% (inactive)
2,Fc1ccc(-c2cncc(CN3CCN(c4cccc5c4OCCO5)CC3)c2)cc1,-26.8% (inactive)
3,C=C(CCC1C(C)(O)CCC2C(C)(C)C(O)CCC12C)C(O)CO (configuration not stated),-12.6% [at 38.5 µM] (inactive)
4,CCC[C@@]1(CCc2ccccc2)CC(O)=C([C@H](CC)c2cccc(NS(=O)(=O)c3ccc(C(F)(F)F)cn3)c2)C(=O)O1,3.48% (inactive)
5,COc1ccc([C@H]2Cc3cccc(O)c3C(=O)O2)cc1OC,-0.959% (inactive)
6,C/C=C(/C)C(=O)OC1C=C2C3C(C)C(C)C(OC(=O)C(C)C(C)O)CC3(C)CCC2(C)C2(C)CC(OC(C)=O)C3C(C)(C)C(O)C(=O)CC3(C)C12 (configuration not stated),-0.883% [at 25.3 µM] (inactive)
7,CN1CCN(C2=Nc3ccccc3Nc3ccc(Cl)cc32)CC1,5.65% (inactive)
8,COc1ccc(NC(=O)c2ccc(-c3ccc(C(=N)N)cc3C)cc2)cc1N1CCN(C)CC1,-3.29% (inactive)
9,O=C(c1ccccn1)N(Cc1cccs1)C1(C(=O)NC2CCCCC2)CCCCC1,5.76% (inactive)
10,O=c1cc(OCc2ccc(F)cc2)ccn1-c1ccc(OCCN2CCCC2)cc1,-4.01% (inactive)
11,Cc1cccc(N2CCN(C(=O)c3cc(S(=O)(=O)N(C)C)ccc3N3CCCC3)CC2)c1C,-0.161% (inactive)
12,N#CC(CCCN1CCN(/N=C/c2cccnc2)CC1)(c1ccccc1)c1ccccc1,0.255% (inactive)
13,Cc1cccc(C#Cc2cc(F)cc(C#N)c2)n1,-9.72% (inactive)
14,COc1ccncc1C(=O)NC(=O)Nc1ccc(-c2ccccc2)c(C(F)(F)F)c1,-11% (inactive)
15,Clc1ccc(Cn2c(Cc3ccccc3)nc3ccccc32)cc1,-6.58% (inactive)
16,Cc1cc2sc(NC(=O)Cc3ccccc3)nc2cc1Cl,-14.6% (inactive)
17,O=C(Cc1c(F)cccc1F)Nc1cc(OCc2ccc(Cl)cc2)ccn1,19.1% (inactive)
18,O=C(c1cc(Cc2n[nH]c(=O)c3ccccc23)ccc1F)N1CCCNCC1,12.6% (inactive)
19,CCC(C)/C=C(C)/C=C/C1=CC2=CC(=O)C3(C)OC(C)(O)C(C(=O)OC)C3C2=CO1 (configuration not stated),-4.17% [at 25.3 µM] (inactive)
20,CNc1cc2[nH]c(=O)n(-c3ccc(NC(=O)NS(=O)(=O)c4ccc(Cl)s4)cc3)c(=O)c2cc1F,14.6% (inactive)

row,Compound,"activity change, negative = cytotoxicity"
1,COc1ccc(-n2c(SCCCN3C(=O)c4cccc5cccc(c45)C3=O)nnc2-c2ccncc2)cc1,1.89% (inactive)
2,C=C1C(=O)OC2/C=C(\CO)CC/C=C(\C=O)C(O)C(OC(=O)C(C)CC)C12 (configuration not stated),-12.2% [at 38.5 µM] (inactive)
3,O=C(Nc1ccccc1C(=O)Nc1ccc(CCO)cc1)c1ccc([N+](=O)[O-])cc1,-14.1% (inactive)
4,CC1(C)CC[C@]2(C(=O)O)CC[C@]3(C)C(=CCC4[C@@]5(C)C[C@@H](O)[C@H](O)[C@@](C)(CO)C5CC[C@]43C)[C@@H]2[C@@H]1O (some centres not stated),5.8% [at 25.3 µM] (inactive)
5,C=C(C(=O)OC[C@H]1O[C@@H](OC(=O)/C=C/c2ccccc2)[C@H](O)[C@@H](O)[C@@H]1O)C(O)CO (some centres not stated),2.56% [at 25.3 µM] (inactive)
6,COc1ccccc1OCCNCC(O)CCOc1cccc2[nH]c3ccccc3c12 (configuration not stated),-6.99% (inactive)
7,CC(C)/C=C1\NC(=O)C(C(C)C)n2c1nc1ccccc1c2=O (configuration not stated),-15% [at 38.5 µM] (inactive)
8,"CCCCCOc1ccc(-c2ccc(-c3ccc(C(=O)N[C@H]4C[C@@H](O)[C@@H](O)NC(=O)[C@@H]5[C@@H](O)[C@@H](C)CN5C(=O)[C@H]([C@@H](C)O)NC(=O)[C@H]([C@H](O)[C@@H](O)c5ccc(O)cc5)NC(=O)[C@@H]5C[C@@H](O)CN5C(=O)[C@H]([C@@H](C)O)NC4=O)cc3)cc2)cc1 ({pTerphenylCO(4''-OnC5H11)}-[Orn(4R-OH,5R-OH)]T[Hyp][hTyr(3S-OH,4S-OH)]T[Pro(3S-OH,4S-Me)]; lactam 1-C)",-3.39% [at 25.3 µM] (inactive)
9,COc1ccccc1C(=O)Nc1cc2c(cc1N1CCCC1)n(C)c(=O)n2C,7.79% (inactive)
10,C=C1C(=O)OC2C1CCC1(C)C(O)CCC(=C)C21 (configuration not stated),-8.62% (inactive)
11,Cc1nc(C#Cc2ccnc(Cl)c2)c(C)n1-c1ccc(OC(F)(F)F)cc1,-3.89% (inactive)
12,COc1cc(CCc2ccc(OCC=C(C)C)cc2)cc(OC)c1OC,2.62% [at 38.5 µM] (inactive)
13,CC(=O)[C@H]1CC[C@H]2[C@@H]3CC=C4C[C@@H](OS(=O)(=O)O)CC[C@]4(C)[C@H]3CC[C@]12C,29.8% (inactive)
14,C=C(C(=O)O)[C@@H]1CC=C(CCC(C)=O)[C@@H](C)CC1,14.5% (inactive)
15,C=C[C@]1(C)C[C@H](O)[C@H]2C(=C)C(=O)O[C@@H]2[C@H]1C(=C)CO,-1.5% (inactive)
16,CC[C@H](C)/C=C(C)/C=C/C1=CC2=C(Cl)C(=O)[C@](C)(O)[C@H](OC(C)=O)[C@H]2CO1,1.35% [at 38.5 µM] (inactive)
17,CN(C)C(=O)Nc1cc(-c2ccccc2)ccc1N(C)C,-3.56% (inactive)
18,C/C(=C\CO[C@@H]1O[C@H](CO[C@H]2OC[C@](O)(CO)[C@H]2O)[C@@H](O)[C@H](O)[C@H]1O)C(C)(C)O,0.604% [at 25.3 µM] (inactive)
19,CC[C@@H](Nc1c(Nc2cccc(C(=O)N(C)C)c2O)c(=O)c1=O)c1cc(C(C)C)co1,-8.77% (inactive)
